Records with an inconclusive call do not appear. The source made the active and inactive calls. How the source made its calls, unless noted: active means hit-call score of the fitted dose curve at least 0.9, where 1 is the maximum; inactive means score below 0.9.

The record followed here is PubChem BioAssay (EPA / NIEHS).

For assay [1], the target named is Nucleoli Translocation, AR (gene 367) (UniProt P10275). Description: UPITT_HCI_U2OS_AR_TIF2_Nucleoli_Antagonist: University of Pittsburgh U2OS Androgen Receptor-Transcriptional Intermediary Factor 2 (AR-TIF2) Antagonism High Content Imaging Assay for Nucleoli Translocation (AID 2283997; active means hit-call score of the fitted dose curve at least 0.9, where 1 is the maximum). Put shortly:
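An antagonist-mode imaging screen: engineered U2OS (AR-RFP, TIF2-GFP) exposed to 20 uM compound, 0.2% DMSO. Activity reflects nucleolar red fluorescence change relative to DHT baseline.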

Assay [2] has the same target. Briefly: UPITT_HCI_U2OS_AR_TIF2_Nucleoli_Agonist: University of Pittsburgh U2OS Androgen Receptor-Transcriptional Intermediary Factor 2 (AR-TIF2) Agonism High Content Imaging Assay for Nucleoli Translocation (AID 2283998; active means hit-call score of the fitted dose curve at least 0.9, where 1 is the maximum). Summed up:
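RFP-AR / GFP-TIF2 cells; cpds diluted in serum-free medium; single-point screen 20 uM final (0.2% DMSO), actives confirmed in triplicate; conc-response 0.195–50 uM final (0.5% DMSO). Readout: nucleolar red fluorescence, positive direction vs DMSO.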

Assay [3] concerns the target Ratio of Nucleoli Translocation and Cytoplasm, AR (gene 367) (UniProt P10275). Briefly: UPITT_HCI_U2OS_AR_TIF2_Nucleoli_Cytoplasm_Ratio_Antagonist: University of Pittsburgh U2OS Androgen Receptor-Transcriptional Intermediary Factor 2 (AR-TIF2) Antagonism High Content Imaging Assay for Ratio of Nucleoli Translocation and Cytoplasm (AID 2283999; active means hit-call score of the fitted dose curve at least 0.9, where 1 is the maximum;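 further: antagonists lower the DHT-driven ratio of nucleolar to cytoplasmic red signal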). Summed up:
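Read-out is the ratio of nucleolar to cytoplasmic AR-RFP fluorescence, imaged by high-content microscopy in U2OS cells coexpressing TIF2-GFP. Single-point 20 uM screen, triplicate confirmation, then 0.195–50 uM dose response; activity referenced to DHT baseline.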

For assay [4] the target is unchanged. Description: UPITT_HCI_U2OS_AR_TIF2_Nucleoli_Cytoplasm_Ratio_Agonist: University of Pittsburgh U2OS Androgen Receptor-Transcriptional Intermediary Factor 2 (AR-TIF2) Agonism High Content Imaging Assay for Ratio of Nucleoli Translocation and Cytoplasm (AID 2284000; active means hit-call score of the fitted dose curve at least 0.9, where 1 is the maximum;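 further: hits raise the red nucleolar to cytoplasm ratio above vehicle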). Put shortly:
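Primary screen at 20 uM final (0.2% DMSO), then triplicate confirmation and dose-response from 0.195 to 50 uM final (0.5% DMSO). Cells: U2OS with AR-RFP and TIF2-GFP. Endpoint is the nucleoli/cytoplasm red-fluorescence ratio, gain-of-signal vs DMSO.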

Assay [5] in a line: CCTE_Simmons_MITO_basal_resp_rate: CCTE's HepG2 Seahorse XF Respirometric Screening Assay at Basal Respiratory State, Simmons Lab (AID 2284001). The note with it: actives raise or lower the signal. Summed up: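 Readout is oxygen consumption rate after test compound injection, measured by Seahorse XF in HepG2 cells. Seven concentrations from 125 nM up to 100 uM final are tested, and activity in either direction is fitted against DMSO.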

The nature of assay [6]: CCTE_Simmons_MITO_inhib_resp_rate: CCTE's HepG2 Seahorse XF Respirometric Screening Assay at Inhibited Respiratory State [full ETC block], Simmons Lab (AID 2284006). The conditions noted are these: actives raise or lower the signal. Summed up: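 OCR read-out in the inhibited phase following rotenone/antimycin A, after compound and FCCP injections, in HepG2 cells. Seven concentrations (125 nM to 100 uM final), three biological replicates, 6-min cycles over 72 min; DMSO baseline.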

A short description of assay [7]: CCTE_Shafer_MEA_acute_firing_rate_mean: CCTE's Neural Acute Assay for Mean Firing Rate, Shafer Lab (AID 2284009).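 Further: analyzed for loss of signal so actives lower firing rate relative to DMSO.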 Summed up: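 Spontaneous spiking of primary rat cortical networks, DIV 13/15, 37 C. Compound 0.03-40 uM, n ≥3 wells; 40 min baseline vs 40 min treated. Endpoint fitted in loss-of-signal direction against DMSO.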
The nature of assay [8]: CCTE_Harrill_HTTr_Viability_MCF7: CCTE's 6-hour Cell Viability Assessment for the High-Throughput Transcriptomics (HTTr) Platform, in MCF-7 cells cultured in DMEM + 10% fetal bovine serum, Harrill Lab (AID 2284010). Summed up: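 PI exclusion, high-content imaging; 8-pt dilution series, 6 h exposure; bidirectional fit vs DMSO (neg. ctrl/baseline); gain of signal = loss of membrane integrity.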

Assay [9] in a line: CCTE_Harrill_HTTr_Viability_DMEM_6hr: (Pilot) CCTE's 6-hour Cell Viability Assessment for the High-Throughput Transcriptomics (HTTr) Platform, in MCF-7 cells cultured in DMEM + 10% fetal bovine serum, Harrill Lab (AID 2283973). Summed up:
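Propidium iodide uptake imaged by high-content analysis after six hours of chemical treatment in an eight-concentration series. Cells: MCF-7 grown in DMEM with 10% fetal bovine serum; DMSO as baseline.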

A short description of assay [10]: CCTE_Harrill_HTTr_Viability_DMEM_12hr: (Pilot) CCTE's 12-hour Cell Viability Assessment for the High-Throughput Transcriptomics (HTTr) Platform, in MCF-7 cells cultured in DMEM + 10% fetal bovine serum, Harrill Lab (AID 2283974). Summed up: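 Propidium iodide dye exclusion imaged by high-content microscopy after 12 h chemical exposure (eight concentrations) of MCF-7 cells grown in DMEM plus 10% FBS; values fitted in both directions relative to DMSO.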

Assay [11] is described as follows: CCTE_Harrill_HTTr_Viability_DMEM_24hr: (Pilot) CCTE's 24-hour Cell Viability Assessment for the High-Throughput Transcriptomics (HTTr) Platform, in MCF-7 cells cultured in DMEM + 10% fetal bovine serum, Harrill Lab (AID 2283975). Put shortly: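 Pilot study: propidium iodide dye exclusion, imaged by high content microscopy, after 24 h compound exposure (eight concentrations) in MCF-7 cultured in DMEM + 10% fetal bovine serum; DMSO served as negative control and baseline.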

A short description of assay [12]: CCTE_Harrill_HTTr_Viability_PRF_DMEM_6hr: (Pilot) CCTE's 6-hour Cell Viability Assessment for the High-Throughput Transcriptomics (HTTr) Platform, in MCF-7 cells cultured phenol red-free DMEM + 10% charcoal-stripped fetal bovine serum, Harrill Lab (AID 2283976). Summed up: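 Membrane integrity by high-content imaging of propidium iodide uptake, six hours after dosing with eight concentrations. Cells: MCF-7 grown in phenol red-free DMEM plus 10% charcoal-stripped serum; DMSO serves as baseline for bidirectional fits.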

Assay [13] is described as follows: CCTE_Harrill_HTTr_Viability_PRF_DMEM_12hr: (Pilot) CCTE's 12-hour Cell Viability Assessment for the High-Throughput Transcriptomics (HTTr) Platform, in MCF-7 cells cultured in phenol red-free DMEM + 10% charcoal-stripped fetal bovine serum, Harrill Lab (AID 2283977). Put shortly: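 Membrane integrity was scored via propidium iodide dye exclusion imaging, fitted in both directions relative to DMSO. Compounds ran as eight-point dilutions for 12 hours on MCF-7 grown in phenol red-free DMEM plus 10% charcoal-stripped serum.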

Assay [14] in a line: CCTE_Harrill_HTTr_Viability_PRF_DMEM_24hr: (Pilot) CCTE's 24-hour Cell Viability Assessment for the High-Throughput Transcriptomics (HTTr) Platform, in MCF-7 cells cultured in phenol red-free DMEM + 10% charcoal-stripped fetal bovine serum, Harrill Lab (AID 2283980). Put shortly: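 Propidium iodide exclusion imaged at 24 h after dosing scores viability; cells were MCF-7 grown in phenol red-free DMEM plus 10% charcoal-stripped serum, tested in eight concentrations, fitted in both directions against DMSO.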

A short description of assay [15]: CCTE_Harrill_HTTr_Apoptosis_DMEM_6hr: (Pilot) CCTE's 6-hour Apoptosis Assessment for the High-Throughput Transcriptomics (HTTr) Platform, in MCF-7 cells cultured in DMEM + 10% fetal bovine serum, Harrill Lab (AID 2283981). Put shortly:
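MCF-7 cells grown in DMEM + 10% FBS were exposed for 6 hours to an eight-point dilution series. CellEvent Caspase 3/7 Green signal was imaged; activity fitted bidirectionally against DMSO.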

Assay [16] can be described thus: CCTE_Harrill_HTTr_Apoptosis_DMEM_12hr: (Pilot) CCTE's 12-hour Apoptosis Assessment for the High-Throughput Transcriptomics (HTTr) Platform, in MCF-7 cells cultured in DMEM + 10% fetal bovine serum, Harrill Lab (AID 2283982). Put shortly:
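Caspase-3/7 activity was measured by high-content imaging (CellEvent Caspase 3/7 Green) after a 12-hour exposure of MCF-7 cells grown in DMEM with 10% FBS. Eight-point concentration series, fitted bidirectionally against vehicle.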

The nature of assay [17]: CCTE_Harrill_HTTr_Apoptosis_DMEM_24hr: (Pilot) CCTE's 24-hour Apoptosis Assessment for the High-Throughput Transcriptomics (HTTr) Platform, in MCF-7 cells cultured in DMEM + 10% fetal bovine serum, Harrill Lab (AID 2283983). Put shortly:
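Caspase-3/7 activity read by high-content imaging (CellEvent Green reagent) 24 h after dosing. MCF-7 cells grown in DMEM with 10% FBS received an eight-point concentration series; fits were bidirectional versus DMSO.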

Assay [18] is described as follows: CCTE_Harrill_HTTr_Apoptosis_PRF_DMEM_6hr: (Pilot) CCTE's 6-hour Apoptosis Assessment for the High-Throughput Transcriptomics (HTTr) Platform, in MCF-7 cells cultured phenol red-free DMEM + 10% charcoal-stripped fetal bovine serum, Harrill Lab (AID 2283984). Summed up:
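Caspase-3/7 activity (CellEvent Green) read by high-content imaging 6 h after dosing, eight concentrations. Cells: MCF-7, phenol red-free DMEM with 10% charcoal-stripped serum. Curves fit both directions against DMSO.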

Assay [19] in a line: CCTE_Harrill_HTTr_Apoptosis_PRF_DMEM_24hr: (Pilot) CCTE's 24-hour Apoptosis Assessment for the High-Throughput Transcriptomics (HTTr) Platform, in MCF-7 cells cultured in phenol red-free DMEM + 10% charcoal-stripped fetal bovine serum, Harrill Lab (AID 2283986). Summed up:
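Eight concentrations tested for 24 h on MCF-7 grown in charcoal-stripped serum, phenol red-free DMEM. High content imaging of CellEvent Caspase 3/7 Green signal gives apoptosis read-out, fitted both ways relative to DMSO.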

Nucleoli Translocation, AR (gene 367), sequence (P10275 whole entry, looked up): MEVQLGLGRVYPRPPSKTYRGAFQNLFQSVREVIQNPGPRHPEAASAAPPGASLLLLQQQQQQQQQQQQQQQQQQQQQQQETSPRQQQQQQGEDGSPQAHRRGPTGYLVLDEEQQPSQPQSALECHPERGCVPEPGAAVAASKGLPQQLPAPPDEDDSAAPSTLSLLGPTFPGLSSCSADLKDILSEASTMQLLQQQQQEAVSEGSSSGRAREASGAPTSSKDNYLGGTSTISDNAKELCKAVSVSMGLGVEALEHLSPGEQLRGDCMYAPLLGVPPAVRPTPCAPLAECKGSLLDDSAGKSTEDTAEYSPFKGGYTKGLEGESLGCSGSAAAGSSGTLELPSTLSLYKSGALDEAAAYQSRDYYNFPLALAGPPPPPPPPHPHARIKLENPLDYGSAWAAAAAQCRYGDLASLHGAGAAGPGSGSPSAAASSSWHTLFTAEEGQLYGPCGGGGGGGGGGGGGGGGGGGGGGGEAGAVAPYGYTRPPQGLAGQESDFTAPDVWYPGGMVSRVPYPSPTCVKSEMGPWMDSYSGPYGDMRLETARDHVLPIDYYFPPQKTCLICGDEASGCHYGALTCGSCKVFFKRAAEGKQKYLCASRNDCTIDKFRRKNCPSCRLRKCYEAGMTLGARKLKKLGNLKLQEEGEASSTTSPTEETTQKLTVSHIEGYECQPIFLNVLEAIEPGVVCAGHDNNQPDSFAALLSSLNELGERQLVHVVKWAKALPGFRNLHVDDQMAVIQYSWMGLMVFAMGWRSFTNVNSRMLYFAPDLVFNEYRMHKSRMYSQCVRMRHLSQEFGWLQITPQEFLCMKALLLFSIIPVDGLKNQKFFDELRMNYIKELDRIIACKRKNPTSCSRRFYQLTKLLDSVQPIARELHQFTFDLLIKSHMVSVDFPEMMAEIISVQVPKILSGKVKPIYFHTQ
Ratio of Nucleoli Translocation and Cytoplasm, AR (gene 367), sequence (P10275 whole entry, looked up): as above

What is called AC50 is the concentration at which the activity in the assay is half-maximal. With `Oc1cc2ccccc2c2ccccc12`, the AC50 in [1] was 3.25 µM (active); in assay [3], 3.08 µM (active); in assay [5] it was 28.6 µM (active); in assay [6] it was 11.1 µM (active); in [8], 9.92 µM (active). Besides, the compound was classed as inactive in assay [2], in [4] and in assay [7].
Turning to `O=C(O)Cc1cc(I)c(Oc2cc(I)c(O)c(I)c2)c(I)c1`, the outcome in [9], in [10], in assay [11], in assay [12], in [13] and in assay [14] was inactive. Besides, the result in assay [15], in [16], in assay [17], in [18], in assay [19] and in assay [5] was inactive. For the same compound, the compound was classed as inactive in [6] and in assay [8].
For the compound `COc1cc(CCC(=O)CC(=O)CCc2ccc(O)c(OC)c2)ccc1O`, the half-maximal activity concentration (AC50) in [1] was 26.6 µM (active). For the same compound, the outcome in [3], in assay [4] and in assay [8] was inactive.
Consider `CN(C)C=O`, for which, in [7], the outcome was inactive.
The same measure, in the same setting: under `CCCCCCCCCCCCCCCS(=O)(=O)Oc1ccccc1` stands “inactive”.
For `CCc1nn(C2CCCCC2)c2cc(C3(C#N)CCC(C(=O)O)CC3)ccc12` (stereo not drawn), the AC50 in assay [5] was 15.6 µM (active). For the same compound, the result in [6] and in [8] was inactive.
In the case of `CN1CCC[C@H]1c1cccnc1`, in [7], the compound was called inactive.
Regarding `Cc1cc(CCN2CCN(c3nsc4ccccc34)CC2)cc2c1NC(=O)CC2(C)C`, the AC50 in assay [1] was 50 µM (active); in assay [5], 12.2 µM (active); in [7], 8.94 µM (active); in [8], 77.3 µM (active). In addition, the outcome in [3], in assay [4] and in assay [6] was inactive.
On to `Nc1cccc2c(N)cccc12`, for which the AC50 in assay [1] is 33.3 µM (active); in [6] it was 39.8 µM (active). The call in assay [2], in assay [3], in assay [4], in [5] and in assay [8] was inactive.
In the case of `c1ccc2c(c1)ccc1ccccc12`, in assay [1], the AC50 was 33.7 µM (active). Also, the result in assay [2], in [3], in assay [4] and in assay [8] was inactive.
Regarding `CC(=O)CC(C)(C)O`, the compound was called inactive in [1], in [2], in assay [3], in assay [4] and in assay [8].
As for `OC1CCC(C2CCCCC2)CC1` (stereo not drawn), the figures for the AC50 in assay [5] and in [7] were 50 µM (active) and 20 µM (active), respectively. In addition, the result in [6] and in assay [8] was inactive.
Regarding `O=C(/C=C/c1ccc(O)cc1)CC(=O)/C=C/c1ccc(O)cc1`, the AC50 in assay [1] was 16.3 µM (active). Further, the result in assay [2], in assay [3], in assay [4] and in [8] was inactive.
As for `NC(=O)N(O)[C@@H]1C=C[C@H](Oc2cccc(Oc3ccc(F)cc3)c2)C1`, the AC50 in assay [5] is 22.1 µM (active). The compound was called inactive in assay [6], in assay [7] and in assay [8].
With `CCCCC[C@H](O)CC(=O)CCc1ccc(O)c(OC)c1`, the compound was called inactive in assay [1], in assay [3], in assay [4] and in [8].
